The record followed here is PubChem BioAssay (NCI).

About 83,000 compounds went through this panel and 20% of them were active in at least one assay; those are over-represented in the sample as a whole.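 Values shown are percent growth following 48 h exposure of cells in 96-well plates to a single concentration of compound; below 10 was considered active.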 Unmarked numbers belong to inactive results. Calls of active or inactive are those of the source.

Test systems include SR leukemia; RPMI-8226 leukemia; OVCAR-8 ovarian; OVCAR-5 ovarian; OVCAR-4 ovarian; SK-OV-3 ovarian; IGROV1 ovarian; OVCAR-3 ovarian; HS 578T breast; NCI/ADR-RES ovarian.
Test in all cases: NCI-60 one-dose screen, 48 h (100 = growth as untreated, 0 = no growth, -100 = all killed)
Holding throughout (conditions): 10 µM unless noted

`CCCCCCCCN(CCO)CCCCCCCC`: the growth was 96.7% with SR leukemia; 121% with RPMI-8226 leukemia; 101% in the experiment with OVCAR-8 ovarian; 96.9% with OVCAR-5 ovarian; 93.8% with OVCAR-4 ovarian; 103% with SK-OV-3 ovarian. Further, the growth in the experiment on IGROV1 ovarian was 105%; with OVCAR-3 ovarian, 109%; in the experiment on HS 578T breast, 117%; in the experiment on NCI/ADR-RES ovarian, 105%.

Regarding `CC1CN(/N=C/c2ccc([N+](=O)[O-])o2)C(=N)O1` (stereo not given), the growth in the experiment on SR leukemia was 107%; with RPMI-8226 leukemia, 97.4%; in the experiment with OVCAR-8 ovarian, 96.6%; in the experiment on OVCAR-5 ovarian, 106%; in the experiment on OVCAR-4 ovarian, 101%; with SK-OV-3 ovarian, 118%. Moreover, the growth with IGROV1 ovarian was 98.3%; in the experiment on OVCAR-3 ovarian, 105%; in the experiment with HS 578T breast it was 105%; with NCI/ADR-RES ovarian, 101%.

As for `NC(=NCCCCCCN=C(N)/N=C(\N)Nc1ccc(Cl)cc1)/N=C(\N)Nc1ccc(Cl)cc1`, the growth with SR leukemia was 25.1%; with RPMI-8226 leukemia, 28.4%; in the experiment with OVCAR-8 ovarian, 17.6%; in the experiment with OVCAR-5 ovarian, 28.7%; in the experiment with OVCAR-4 ovarian, 21.4%; in the experiment with SK-OV-3 ovarian it was 2.57% (active). Moreover, the growth is -24.1% (active) in the experiment on IGROV1 ovarian, 17% with OVCAR-3 ovarian, 18.1% in the experiment on HS 578T breast and 46.8% in the experiment with NCI/ADR-RES ovarian.

Turning to `C/C(=C\CCc1ccoc1)CC/C=C(\C)CCCN1CCSCC1`, the growth in the experiment with SR leukemia was 45.6%; with RPMI-8226 leukemia, 38.2%; with OVCAR-8 ovarian, 89.8%; in the experiment on OVCAR-5 ovarian, 70.1%; with OVCAR-4 ovarian it was 75.3%; in the experiment on SK-OV-3 ovarian, 84.6%. Besides, the growth is 93.7% in the experiment on IGROV1 ovarian, 44.4% in the experiment with OVCAR-3 ovarian, 98.1% with HS 578T breast and 73.8% with NCI/ADR-RES ovarian.

On to `COc1ccc(-c2ccc(O)c(C(=O)/C=C/c3cc(OC)c(OC)c(OC)c3)c2)cc1`, for which the growth is 56.2% in the experiment with SR leukemia; 24.7% in the experiment with RPMI-8226 leukemia; 71.8% with OVCAR-8 ovarian; 106% with OVCAR-5 ovarian; 79.6% with OVCAR-4 ovarian; 77.6% in the experiment with SK-OV-3 ovarian. In addition, the growth was 78.3% with IGROV1 ovarian, 93.7% in the experiment on OVCAR-3 ovarian, 113% with HS 578T breast and 69.9% in the experiment on NCI/ADR-RES ovarian.

Consider `O=C(NC1CCCCC1)c1ccc(Nc2ncnc3c2cnn3-c2ccccc2)cc1`, for which the growth in the experiment on SR leukemia is 67.5%; with RPMI-8226 leukemia, 89.5%; in the experiment on OVCAR-8 ovarian, 21.6%; with OVCAR-5 ovarian, 80.3%; in the experiment with OVCAR-4 ovarian, 30.3%; with SK-OV-3 ovarian, 54%. The growth is 71.1% with IGROV1 ovarian, 87.4% in the experiment with OVCAR-3 ovarian, 0.218% (active) in the experiment on HS 578T breast and 74.2% in the experiment with NCI/ADR-RES ovarian.

In the case of `c1ccc2nc(Cn3c[n+](Cc4ccc5ccccc5n4)c4ccccc43)ccc2c1`, the growth in the experiment on SR leukemia was 14.7%; in the experiment with RPMI-8226 leukemia it was -6.43% (active); in the experiment on OVCAR-8 ovarian, 29.9%; with OVCAR-5 ovarian, 71.1%; with OVCAR-4 ovarian, 22.7%; with SK-OV-3 ovarian it was 57.4%. For the same compound, the growth with IGROV1 ovarian is 34.8%; with OVCAR-3 ovarian it was 23.8%; in the experiment with HS 578T breast, 60.5%; with NCI/ADR-RES ovarian it was 102%.

For `O=CNc1ccc2c(c1)Cc1cc([N+](=O)[O-])ccc1-2`, the growth in the experiment with SR leukemia was 31.6%; in the experiment with RPMI-8226 leukemia, 35.6%; in the experiment on OVCAR-8 ovarian it was 41.3%; in the experiment with OVCAR-5 ovarian, 36.2%; in the experiment with OVCAR-4 ovarian, 74.5%; in the experiment on SK-OV-3 ovarian it was 12.8%. The growth is 30.7% in the experiment on IGROV1 ovarian, 16.1% in the experiment on OVCAR-3 ovarian, 40.1% with HS 578T breast and 3.1% (active) with NCI/ADR-RES ovarian.

For `COc1cc(NC(C)CCCN)c2nc(C)ccc2c1Oc1ccc(F)cc1` (stereo not given), the growth in the experiment with SR leukemia is 60.9%; in the experiment with RPMI-8226 leukemia, 70.3%; in the experiment on OVCAR-8 ovarian it was 77.4%; in the experiment with OVCAR-5 ovarian, 83.4%; with OVCAR-4 ovarian, 62.6%; with SK-OV-3 ovarian, 105%. Moreover, the growth with IGROV1 ovarian was 56.2%; in the experiment on OVCAR-3 ovarian, 71.3%; in the experiment on HS 578T breast, 49.7%; in the experiment on NCI/ADR-RES ovarian, 77.6%.

For `Cc1cc(=O)oc2cc(OCCn3c(C)nn(-c4ccc(Cl)cc4)c3=O)ccc12`, the growth is 21.2% in the experiment with SR leukemia; 31% with RPMI-8226 leukemia; 17.7% in the experiment with OVCAR-8 ovarian; 38.8% with OVCAR-5 ovarian; 67.1% with OVCAR-4 ovarian; 41.1% in the experiment on SK-OV-3 ovarian. Further, the growth with IGROV1 ovarian was 59.7%; in the experiment with OVCAR-3 ovarian, 14.8%; in the experiment with HS 578T breast, 34.8%; in the experiment with NCI/ADR-RES ovarian, 24.7%.

Turning to `O=C1CSC(c2ccccc2O)N1c1nnc(Cn2ccnc2)o1` (stereo not given), the growth with SR leukemia was 43.9%; in the experiment with RPMI-8226 leukemia, 36.1%; in the experiment on OVCAR-8 ovarian, 58.8%; with OVCAR-5 ovarian, 97.2%; in the experiment on OVCAR-4 ovarian it was 64.4%; in the experiment with SK-OV-3 ovarian it was 74.2%. For the same compound, the growth in the experiment with IGROV1 ovarian is 67.7%; in the experiment on OVCAR-3 ovarian, 37.8%; with HS 578T breast, 80.6%; in the experiment with NCI/ADR-RES ovarian it was 26%.

Regarding `COc1cccc2c1C(=O)c1c(O)c3c(c(O)c1C2=O)C[C@@](O)(C(C)=O)C[C@@H]3O[C@H]1C[C@H](N)[C@H](O)[C@H](C)O1`, the growth with SR leukemia was -5.17% (active); in the experiment with RPMI-8226 leukemia it was -22.9% (active); with OVCAR-8 ovarian it was -6.3% (active); with OVCAR-5 ovarian it was 2.15% (active); in the experiment with OVCAR-4 ovarian, -16.8% (active); in the experiment on SK-OV-3 ovarian, 7.97% (active). The growth in the experiment with IGROV1 ovarian was -10.2% (active); with OVCAR-3 ovarian, -18.7% (active); in the experiment on HS 578T breast, -17.6% (active); in the experiment on NCI/ADR-RES ovarian, 11.8%.

Take `Oc1c(Cl)cc(Cl)c(Cl)c1Cc1c(O)c(Cl)cc(Cl)c1Cl`: the growth was 63.9% with SR leukemia; 6.95% (active) in the experiment with RPMI-8226 leukemia; 7.43% (active) in the experiment with OVCAR-8 ovarian; 39.4% with OVCAR-5 ovarian; 29.5% in the experiment on OVCAR-4 ovarian; 19.1% in the experiment on SK-OV-3 ovarian. In addition, the growth in the experiment with IGROV1 ovarian was 25.1%; in the experiment with OVCAR-3 ovarian it was 10.8%; in the experiment with HS 578T breast it was -1.24% (active); in the experiment with NCI/ADR-RES ovarian, 3.82% (active).
